SMN2 splice up – qHTS Assay for Enhancers of SMN2 Splice Variant Expression; HEK293 SMN2-luciferase splicing reporter, luminescence, 30-36 h; Potency, µM (highest dose often 46.1 µM), without a hit: at the highest dose activity change, positive = activation, most hits filed as activators; hit rate 2.8% among 210,000; also: % of control where 0% means no effect; nearly all actives have a fitted effect of over 55% in size
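HEK293 cells carry an SMN2 […]–luciferase reporter in which exon 7 inclusion puts luciferase in frame. Cells were plated 10-12 h before compound addition, then incubated 30-36 h at 37C. ONE-Glo luminescence was read; sodium butyrate at 4.5 mM final served as control.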
NPC1 promoter act – qHTS Assay for NPC1 Promoter Activators; Huh7 NPC1 promoter luciferase reporter, 24 h; Potency, µM (titrated, usually from 9.22 µM), for the others: at the top dose activation, most hits filed as activators; hit rate 2.4% among 320,000; AID 485313, 2010; also: % of control where 0% means no effect; nearly all actives have a fitted effect of over 60% in size
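Stable NPC1-promoter luciferase Huh7 line; cpd (DMSO) 24 h, 37 °C, 5% CO2; Amplite luciferase reagent 10 min RT; luminescence readout. qHTS format.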
KinaseGlo FLuc – Counterscreen for Luciferase (Kinase-Glo TM) Inhibition. Luciferin 4-monooxygenase (Photuris pensylvanica), Q27757. Kinase-Glo luciferase, ATP luminescence, 8 min. hit rate 0.28% among 200,000. Potency, µM (series often up to 38.3 µM), inactives show at the highest dose activity change, negative = inhibition, usual class: inhibitors; also: % is scaled to controls: 0 for no effect and ±100 for the full control effect; nearly all actives have a fitted effect of over 60% in size
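Luminescence was the read-out, taken after 8-minute incubation at ambient temperature. Luciferase turned over luciferin with 10 uM ATP in imidazole pH 7.2 buffer containing KCl, MgCl2, Tween 20 and BSA.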
Rab9 promoter act – qHTS Assay for Rab9 Promoter Activators; Potency, µM (series often up to 9.22 µM), inactives show top-dose activation, negative = inhibition, usual class: activators; hit rate 2.8% among 320,000; AID 485297, 2010; Huh7 Rab9 promoter-luciferase reporter, luminescence, 24 h; also: % of control where 0% means no effect; nearly all actives have a fitted effect of over 60% in size
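Steps: seed 1500 Huh7 Rab9-luc cells per well, rest 2 h at 37 °C; add compound in DMSO; incubate 24 h; add luciferase reagent, 10 min ambient; read luminescence.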
ELG1 genotoxic – qHTS screen for small molecules that induce genotoxicity in human embryonic kidney (HEK293T) cells expressing luciferase-tagged ELG1. HEK293T ELG1-luciferase reporter, luminescence, 16 h. Potency, µM (highest dose often 46 µM), for inactives: at the top dose activity change, positive = activation, hits mostly activators. hit rate 1.3% among 330,000. AID 504466, 2011; also: % of control where 0% means no effect; nearly all actives have a fitted effect of over 60% in size
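HEK293T cells expressing luciferase-tagged ELG1 were treated with compound or DMSO for 16 hr at 37°C. Luciferase activity was then read after 30 min with ONE-Glo at room temperature; rising signal flags genetic stress.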
FLuc counter – qHTS profiling assay for firefly luciferase inhibitor/activator using purifed enzyme and Km concentrations of substrates (counterscreen for miR-21 project) | Potency, µM (titrated, usually from 57.5 µM), inactives show at the top dose activity change, negative = inhibition, hits mostly inhibitors | purified FLuc, Km substrates, luminescence inhibition | hit rate 6.9% among 360,000 | Luciferin 4-monooxygenase (Photinus pyralis), P08659;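 also: plate controls were vehicle for no effect and reference inhibitor for full effect; nearly all actives have a fitted effect of over 55% in size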
Target sequence (P08659 whole entry, looked up): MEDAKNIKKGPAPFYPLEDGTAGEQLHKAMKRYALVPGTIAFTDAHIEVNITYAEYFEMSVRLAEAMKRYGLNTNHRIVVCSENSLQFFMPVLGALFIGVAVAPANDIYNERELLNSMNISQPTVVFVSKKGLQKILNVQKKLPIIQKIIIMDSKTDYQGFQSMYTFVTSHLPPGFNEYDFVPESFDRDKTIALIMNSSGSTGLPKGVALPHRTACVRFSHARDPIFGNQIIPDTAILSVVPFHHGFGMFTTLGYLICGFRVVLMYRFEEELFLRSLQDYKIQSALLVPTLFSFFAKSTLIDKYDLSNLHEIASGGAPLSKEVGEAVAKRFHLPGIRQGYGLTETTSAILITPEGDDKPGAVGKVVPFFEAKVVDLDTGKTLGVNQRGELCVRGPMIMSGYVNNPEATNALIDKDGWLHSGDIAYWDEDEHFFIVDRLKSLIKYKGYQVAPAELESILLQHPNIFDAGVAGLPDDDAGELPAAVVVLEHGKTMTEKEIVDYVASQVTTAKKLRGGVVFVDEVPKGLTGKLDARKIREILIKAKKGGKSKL
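Purified P. pyralis luciferase (10nM final) with 10uM D-luciferin and 10uM ATP (Km levels) in 50mM Tris acetate pH 7.5, 10mM Mg acetate, 0.01% Tween-20, 0.05% BSA; qHTS 6-point titration, ~60 µM downward; luminescence read.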
* = called active by the depositor; ? = inconclusive; . = no result shown. Most compounds without a hit are left out; they make up all but 7.5% or so of the library. Calls follow the shape of the dose curve; as a rule, active = well fitted curve in the direction sought with a large enough effect; inconclusive = small, poorly fitted or top-dose-only effect, or another doubt; inactive = no such curve, though single readings can be large; an effect the other way counts as inactive or inconclusive. Potency is read from the fitted curve at half-maximal effect.

SMILES	SMN2 splice up	NPC1 promoter act	KinaseGlo FLuc	Rab9 promoter act	ELG1 genotoxic	FLuc counter
Cc1c(NC(=S)NC(=O)Cc2ccccc2)cccc1C(=O)O	21%	1%	4%	16%	8%	?
O=C(N/N=C/c1ccccc1F)c1cccc2ccccc12	.	?	.	?	6%	-8%
Cc1cc(C(=O)OCC(=O)NC2CCC(C)CC2)c(C)o1 (configuration not stated)	.	0%	.	0%	0%	-3%
O=C(O)c1cc(-c2ccc3c(c2)OCO3)nc2ccc(Cl)cc12	.	0%	.	29%	29%	2.4µM*
CCOc1ccc(/C=N/NC(=O)c2cc3c(OC)cc(OC)cc3[nH]2)cc1OC	.	-2%	.	-2%	-9%	15µM*
Cc1cccc(NC(=O)c2cnn(-c3ccccc3)c2C)c1C	.	2.8µM*	.	4µM*	?	?
CC1CCCN(C(=O)CCc2nnc(-c3ccc4c(c3)OCO4)o2)C1 (configuration not stated)	.	?	.	28%	?	?
CSc1ncc(C(=O)Nc2c(C)cccc2C)c(-c2ccccc2)n1	.	.	.	.	.	-7%
O=C(Nc1ccc(Oc2ccsc2C(=O)O)cc1)c1ccccc1F	.	18%	.	-1%	6%	17µM*
Cc1ccccc1OCC(=O)Nc1ccccc1OCc1cc(=O)n2ccccc2n1	.	.	.	.	.	11µM*
Cc1ccc(N=Nc2c(N)n(-c3ccccc3)[nH]c2=O)cc1	?	?	-11%	?	?	4.8µM*
Cc1ccc2c(c1)Cc1nc3ccccc3nc1-2	?	4%	8.9µM*	?	-2%	1.1µM*
CSc1cccc(NC(=O)Nc2ccccc2)c1	?	29%	-5%	29%	?	13µM*
CN1C=CC=C/C1=C1/N=C(c2ccccc2)OC1=O	?	?	1%	3.2µM*	3%	?
CCN(CC)c1ccc(N=Cc2cc(Br)ccc2O)cc1	-17%	-1%	-3%	-6%	-7%	9.5µM*
O=S(=O)(c1cccc2nonc12)N1CCN(c2ccc(F)cc2)CC1	.	-1%	-1%	-8%	6%	27µM*
Nc1c(C(=O)Nc2ccc3c(c2)OCCO3)nnn1Cc1ccc(F)cc1	.	2.5µM*	.	2.2µM*	?	?
COc1ccc(N(CC(=O)NCc2ccccc2OC)S(=O)(=O)c2ccccc2)cc1	.	-1%	.	-1%	-10%	2%
CCC(=O)Nc1ccc(-c2csc(NNC(C)=O)n2)cc1	-10%	-5%	3%	-3%	0%	-7%
C=CCn1c(=S)[nH]c2cc(-c3ccccc3)sc2c1=O	.	25%	.	19%	9%	1.9µM*
O=C(COc1ccccc1)Nc1cccc(-c2cn3cccnc3n2)c1	.	14%	.	?	-7%	15µM*
C=CCN1C(=O)S/C(=C/c2ccsc2)C1=O	-7%	2%	-6%	16%	?	19µM*
Cc1ccc(N2CCN(S(=O)(=O)c3cc(C(=O)Nc4cc(Cl)cc(Cl)c4)ccc3F)CC2C)cc1 (configuration not stated)	.	.	.	.	.	-10%
CSC1=N/C(=C\c2cccnc2)C(=O)N1c1ccccc1	11%	1%	-1%	-3%	15%	12µM*
O=C(/C=C/c1ccc(Cl)cc1Cl)NCc1ccncc1	-20%	4%	1%	3%	0%	?
CC(C)(C)c1ccc(N2C(=N)SCC2=O)cc1	.	0%	.	-1%	-3%	-18%
Clc1ccc(CSc2ccc(-c3ccco3)nn2)cc1	?	?	-5%	?	15%	?
CCc1cccc(NC(=O)Nc2csc3c2CCCC3)c1	16%	.	.	.	.	?

Screens deposited in PubChem BioAssay by National Center for Advancing Translational Sciences (NCATS).
